From PubChem BioAssay
PolyA inh: blocks polyadenylation in yeast reporter cells. S. cerevisiae SKY197-pL101 polyadenylation reporter, beta-gal luminescence; efflux-impaired pdr1/pdr3 knockout yeast; score 100 = 6 SD above DMSO. activity score, % at 12 µM. actives 0.02% (n = 300,000);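 active = lowest replicate activity score at least 50, where 100 means six control SD above control mean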;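 also: yeast exposed to compound for 9 h at 30 °C; higher score means more reporter readthrough which indicates perturbed polyadenylation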
HTR5A inv ag: inverse agonist of human HTR5A in OPRM1-OPRD1 counter-screen | P47898 | HTR5A cell line, luminescence, inverse agonism | inhibition, % at 9.3 µM | actives 0.083% (n = 340,000) | AID 504634; in the data active = inhibition mostly above about 23%, no sharp cut-off; inactive = mostly below about 18%
HTR5A ag: counter-screen for OPRM1-OPRD1 agonists: human HTR5A agonism; HTR5A agonist assay, luminescence, cell-based; activation, % at 9.3 µM; actives 0.61% (n = 340,000); AID 504692; in the data active = activation mostly above about 9.5%, no sharp cut-off; inactive = mostly below about 7.6%
MOR-DOR inv ag: inverse agonists of human mu-delta opioid receptor heterodimerization. cell-based MOR-DOR heterodimer luminescence, inverse agonism. actives 0.21% (n = 340,000). P35372+P41143. inhibition, % at 9.3 µM; in the data active = inhibition above about 22%, passing the limit was not always enough
Target sequence (P35372 whole entry, looked up): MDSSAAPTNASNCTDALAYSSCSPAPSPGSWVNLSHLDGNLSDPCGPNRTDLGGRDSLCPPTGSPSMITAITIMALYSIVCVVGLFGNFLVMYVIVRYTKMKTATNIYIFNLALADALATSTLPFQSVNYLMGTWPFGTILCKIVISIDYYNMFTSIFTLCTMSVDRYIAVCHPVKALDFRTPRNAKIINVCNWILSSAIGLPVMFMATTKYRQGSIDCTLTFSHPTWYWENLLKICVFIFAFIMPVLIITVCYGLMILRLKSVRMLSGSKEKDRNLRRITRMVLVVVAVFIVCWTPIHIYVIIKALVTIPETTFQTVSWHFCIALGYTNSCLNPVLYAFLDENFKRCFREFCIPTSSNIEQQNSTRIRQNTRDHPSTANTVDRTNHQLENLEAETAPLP
Target sequence (P41143 whole entry, looked up): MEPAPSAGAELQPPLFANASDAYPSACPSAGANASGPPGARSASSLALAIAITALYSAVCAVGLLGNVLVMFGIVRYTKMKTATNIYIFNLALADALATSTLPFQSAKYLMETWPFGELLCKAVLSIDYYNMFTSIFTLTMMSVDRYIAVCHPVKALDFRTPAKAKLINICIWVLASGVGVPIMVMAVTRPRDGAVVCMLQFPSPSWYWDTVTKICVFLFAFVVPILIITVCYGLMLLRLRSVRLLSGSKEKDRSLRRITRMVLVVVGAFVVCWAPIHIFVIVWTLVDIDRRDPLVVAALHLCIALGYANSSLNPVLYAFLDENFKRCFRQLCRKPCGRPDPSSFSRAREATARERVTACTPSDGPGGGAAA
MOR-DOR ag-1: agonists of human mu-delta opioid receptor heterodimerization | P35372+P41143 | cells, OPRM1-OPRD1 heterodimerization, luminescence | activation, % at 9.3 µM | actives 0.3% (n = 340,000) | AID 504326
NALP1 yeast inh: blocks the NALP1 inflammasome reconstituted in yeast; S. cerevisiae NALP1/ASC/caspase-1 growth, X-gal OD620, 72 h; inhibition, % at 10 µM; AID 2071; actives 0.61% (n = 280,000); in the data active = inhibition mostly above about 24%, no sharp cut-off; inactive = mostly below about 32%
MOR-DOR ag-2: opioid heterodimer agonism, HTR5A counter-screen | actives 13% (n = 800) | U2OS counter-screen cells, complementation luminescence, 3 h | shares compounds with HTR5A ag | activation, % at 9.3 µM
HTR5A ag confirm: confirmation of human HTR5A agonists; activation, % at 9.3 µM; actives 17% (n = 800); shares compounds with HTR5A ag; AID 504915; HTR5A agonist cell assay, luminescence; in the data active = activation above about 17%
Of the large screens only hits and unclear results are named; the others gave an inactive call (follow-up assays come after a bar, where shown). In the library only some 1.6% were active in any assay of this set; here they are far more common. Rule as the data show it, unless noted: active = activation above about 18%; inactive = the rest.

Cn1c(NNC(=O)c2ccccc2F)cc(=O)n(C)c1=O	none (no result: NALP1 yeast inh)
Cc1cccc(OCC(O)CN2CCOCC2)c1 (stereo unspecified)	none
O=S(=O)(Nc1cccc(-c2ccc3nncn3n2)c1)c1ccccc1F	HTR5A ag 20 (no result: NALP1 yeast inh) | MOR-DOR ag-2 18 | HTR5A ag confirm inactive
CCCCCCCCCn1c2c(c(=N)c3c1CCC3)CCC2	HTR5A ag 25, NALP1 yeast inh 27 | MOR-DOR ag-2 inactive | HTR5A ag confirm inactive
CCOC(=O)C(C)N1N=C(/C=C/c2ccc(C)cc2)CCC1=O (stereo unspecified)	HTR5A ag 21 | MOR-DOR ag-2 inactive | HTR5A ag confirm inactive
CS(=O)(=O)N1CCCC(C(=O)NCc2ccc(F)cc2)C1 (stereo unspecified)	HTR5A ag 16 | MOR-DOR ag-2 inactive | HTR5A ag confirm inactive
CCCCCCn1c2c(c(=N)c3c1CCC3)CCC2	none
CCN(CC(=O)Nc1ccc(NC(C)=O)cc1)C(=O)CCCc1nc2ccccc2c(=O)[nH]1	none (no result: NALP1 yeast inh)
COc1ccc(N(CC(=O)Nc2cccnc2)S(=O)(=O)c2ccc(C)cc2)cc1Cl	none
COc1ccc(C(=O)O/N=C(\N)Cc2ccc(Cl)cc2)cc1OC	HTR5A ag 25 | MOR-DOR ag-2 inactive | HTR5A ag confirm inactive
CC(=O)NC(c1ccc(C)cc1)c1cc(Cl)c2cccnc2c1O (stereo unspecified)	none
CCCCCCCCCCOC(=O)Cn1c(COc2ccc(OC)cc2)[n+](C)c2ccccc21	HTR5A ag 12 | MOR-DOR ag-2 inactive | HTR5A ag confirm inactive
COc1ccc(C2c3c(-c4ccccc4O)n[nH]c3C(=O)N2Cc2ccco2)cc1OC (stereo unspecified)	none
N/C(=N\OC(=O)c1ccc(Cl)cc1[N+](=O)[O-])c1ccccn1	HTR5A ag 26 | MOR-DOR ag-2 inactive | HTR5A ag confirm inactive
Nc1ccc(-c2n[nH]c(=O)c3ccccc23)cc1N	HTR5A ag 21 | MOR-DOR ag-2 inactive | HTR5A ag confirm inactive
C=CCn1c(O)c2ccc(C(=O)N=NC(=O)COc3ccc(OC)cc3)cc2c1O	none
CN(CC(=O)Nc1cccc(F)c1)C(=O)C1(c2ccccc2)CC1	HTR5A ag 14 (no result: PolyA inh, NALP1 yeast inh) | MOR-DOR ag-2 inactive | HTR5A ag confirm inactive
O=C(NCC1CCCCC1)c1cccc(Br)c1	none
CCn1c(=O)c(C(=O)Nc2ncccc2C)c(O)c2ccccc21	HTR5A ag 16 | MOR-DOR ag-2 inactive | HTR5A ag confirm inactive
CC(=O)C1=C(C)NC(C)=C(C(C)=O)C1c1ccc(-c2ccccc2Cl)o1	HTR5A ag 23 (no result: PolyA inh) | MOR-DOR ag-2 inactive | HTR5A ag confirm inactive
COc1ccc(CNC(=O)C2CCN(S(=O)(=O)c3ccccc3)CC2)cc1	HTR5A ag 21 | MOR-DOR ag-2 inactive | HTR5A ag confirm inactive
CCOC(=O)c1ccc(Nc2nc(-c3cccnc3)nc3ccccc23)cc1	HTR5A ag 29 | MOR-DOR ag-2 inactive | HTR5A ag confirm inactive
CCCc1nnc(SCC(=O)N2CCCCC2C)n1CCCOC (stereo unspecified)	none
CC(C)CC1(C)NC(=O)N(CC(=O)Nc2ccc3c(c2)CCC3)C1=O (stereo unspecified)	none
COc1ccc(C(=O)NC2CCCCCC2)cc1S(=O)(=O)Nc1ccc(Br)cc1	HTR5A ag 15 | MOR-DOR ag-2 inactive | HTR5A ag confirm inactive
Cc1cccc(/C=N/NC(=O)c2ccc(NC(=O)c3ccc(F)cc3)cc2)n1	HTR5A ag 21 | MOR-DOR ag-2 inactive | HTR5A ag confirm inactive
N/C(=N\OC(=O)c1ccc2ccccc2c1)c1ccccn1	HTR5A ag 16 | MOR-DOR ag-2 inactive | HTR5A ag confirm inactive
CCC(C)Sc1ccc([C@@H]2[C@H]3C(=O)N(CC)C(=O)[C@H]3[C@]3(C(=O)OC)CCCCN23)cc1 (stereo partly specified)	none (no result: PolyA inh, NALP1 yeast inh)
O=S1(=O)CCN2N=C(C34CC5CC(CC(C5)C3)C4)SC2=N1	HTR5A ag 18 | MOR-DOR ag-2 inactive | HTR5A ag confirm inactive
COc1ccccc1C(CNC(=O)c1oc2ccccc2c1C)N1CCCC1 (stereo unspecified)	none (no result: PolyA inh, NALP1 yeast inh)
COc1ccc(-n2c(C)cc(/C=C3/SC(=S)N(C)C3=O)c2C)cc1	none
COC(=O)C1Cc2ccccc2CN1C(=O)CCl (stereo unspecified)	none
O=C(Nc1ccc(C(F)(F)F)cc1)N1CCN(c2ccnc3cc(Cl)ccc23)CC1	none (no result: HTR5A inv ag, HTR5A ag, MOR-DOR inv ag, MOR-DOR ag-1, NALP1 yeast inh)
Cc1nnc(NC(=O)C23CC4CC(CC(C4)C2)C3)s1	none
O=C(COC(=O)c1cccc(S(=O)(=O)NCc2ccccc2)c1)c1ccccc1	none
N/C(Cc1ccc([N+](=O)[O-])cc1)=N\OC(=O)c1ccc([N+](=O)[O-])cc1	HTR5A ag 21 | MOR-DOR ag-2 inactive | HTR5A ag confirm inactive
COc1ccc(-c2cc(-c3c(O)c(OC)c4occc4c3OC)[nH]n2)cc1	HTR5A ag 15 | MOR-DOR ag-2 inactive | HTR5A ag confirm inactive
OCCN1CCN(c2nc(-c3ccccc3)c3cc(Br)ccc3n2)CC1	none
COc1ccc2c(c1)Cc1sc(NC(C)=O)nc1-2	HTR5A ag 15 | MOR-DOR ag-2 inactive | HTR5A ag confirm inactive
CC(C)CC1CC(C)(c2csc(NNC(=O)c3ccccc3)n2)OC1=O (stereo unspecified)	none
COc1ccc(S(=O)(=O)N(CC(=O)NCc2ccco2)c2ccccc2OC)cc1	HTR5A ag 17 | MOR-DOR ag-2 inactive | HTR5A ag confirm inactive
CCCCCCCCCCOC(=O)Cn1c(COc2ccccc2)[n+](C)c2ccccc21	HTR5A ag 15 | MOR-DOR ag-2 inactive | HTR5A ag confirm inactive
N#CC1(N2CCN(C(=O)c3ccccc3)CC2)CCCCC1	none
COc1ccc(-c2cc(-c3c(O)c(OC)c4occc4c3OC)[nH]n2)cc1OC	none
CC1=CC(C)(C)N2C(=O)C3(NCCc4c3[nH]c3ccccc43)c3cc(C)cc1c32 (stereo unspecified)	HTR5A ag 16 (no result: NALP1 yeast inh) | MOR-DOR ag-2 32 | HTR5A ag confirm inactive
Cc1ccccc1N(C=O)c1ccccc1C	none (no result: PolyA inh, NALP1 yeast inh)
Cc1cc(-c2ccccc2C(=O)NC2CCCCC2)on1	HTR5A ag 15 | MOR-DOR ag-2 inactive | HTR5A ag confirm inactive
COc1ccc(C2C(C#N)=C3NC(=O)c4c(sc5c4CCCCC5)N3C3=C2C(=O)CC(C)(C)C3)cc1 (stereo unspecified)	none
CC(C)c1ccc(/C=C/C(=O)Nc2nc3ccc([N+](=O)[O-])cc3s2)cc1	none
CC(C)N=c1scc(-c2cccs2)n1/N=C/c1ccc(O)c(O)c1O	HTR5A ag 14 (no result: PolyA inh) | MOR-DOR ag-2 20 | HTR5A ag confirm inactive
Cc1c(C(=O)c2no[n+]([O-])c2C(=O)c2cnn(C)c2C)cnn1C	HTR5A ag 26 | MOR-DOR ag-2 inactive | HTR5A ag confirm inactive
Cc1cc(C)n2nc(C(=O)OCC(=O)Nc3ccc(C)c(S(=O)(=O)N(C)C)c3)nc2n1	none (no result: PolyA inh, NALP1 yeast inh)
Cc1ccc(C)c(S(=O)(=O)N/N=C/c2ccc(F)cc2)c1	HTR5A ag 15 | MOR-DOR ag-2 inactive | HTR5A ag confirm inactive
